Laboratory results from the supplement of paper PMC6555819.

system: VDR:RXRa (NR concentration 270 nM, RXRa partner concentration 90 nM); test: PBM binding z-score (relative to random genomic background probes); higher = stronger binding; sequences stand for … in GC…GCGATTGACAGCGTAGAATGAAGG
Description: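 Protein-binding microarray (Agilent 4x180K custom design, double-stranded 60-nt probes: 5' GC cap, 34-nt variable region, 24-nt constant primer region; full probe sequence given). Purified or IVT nuclear receptor:RXRα heterodimers (3:1 NR:RXRα, mostly 270:90 nM) or homodimers were incubated for 1 h in PBS with 2% milk and no ligand, then detected with Alexa488 antibodies. Fluorescence from o1-orientation probes (~5 replicates averaged) was converted to z-scores against 500 random hg19 background probes. Variable regions are seed direct-repeat (DR0–DR5) sites, all their single-nucleotide variants and half-site ablations.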

Q: Which PBM binding z-score does the source give for CCTAGCTGGTCAAGGTCACACACGCTATAGGTAC here?
A: The PBM binding z-score was 3.75.

Q: How did the PBM binding z-score turn out when ATCTCTAGGTAACCAATTTCAGTGAATGCCGAAC was run?
A: Its PBM binding z-score is 0.336.

Q: For TAGCCTAGGTCAGATCCGGCCAGTATACGCTATA, which PBM binding z-score is on record?
A: Its PBM binding z-score is 0.403.

Q: How did the PBM binding z-score turn out when ACTAGATGGTCAGCTGAGGTCACACACAATTCGG was run?
A: Its PBM binding z-score is 4.7.

Q: Which PBM binding z-score does the source give for CGAACTAGGTCATTGACAGGACAGGGAATAGTAA here?
A: The PBM binding z-score was 2.12.

Q: For CGTCCAAGGTCATAGGAGGTCAGTCAAGACAGAT, which PBM binding z-score is on record?
A: Its PBM binding z-score is 6.72.

Q: With GCTAGCTGGTCAGTAAAAGGTCACACACCGGTCG as the sequence, how does the PBM binding z-score read?
A: Its PBM binding z-score is 3.52.

Q: How did the PBM binding z-score turn out when TGAATGAGGTTAAAGATCATGGAACGTGGCGTCG was run?
A: The PBM binding z-score was 2.05.

Q: With GCTTGTAGATGAAGGTTAAGAAAGACTAAGCTAA as the sequence, how does the PBM binding z-score read?
A: The PBM binding z-score was -0.396.

Q: How did the PBM binding z-score turn out when AGAACGAGGGCACGCTGAGTTAATAGCAGAGTAG was run?
A: Its PBM binding z-score is 1.69.

Q: With TAGCATAGGTCAGATCGGGCCAGTATACGCTATA as the sequence, how does the PBM binding z-score read?
A: The PBM binding z-score was 1.77.

Q: CGAACTAGGTCAGAACAGGACAGCGAAGGATGAT was tested. Which PBM binding z-score did it give?
A: Its PBM binding z-score is 0.817.

Q: CAAACTAGGTCAAGGTCAGAGTCGGTTTGTGCCA was tested. Which PBM binding z-score did it give?
A: The PBM binding z-score was 3.93.

Q: Which PBM binding z-score does the source give for CCTAGTTGGTCAAGGTCACACAGGCTATAGGTAC here?
A: Its PBM binding z-score is 4.72.

Q: With GGAACGAGGGCATTCGAGCTGATAGCATGGCGAT as the sequence, how does the PBM binding z-score read?
A: Its PBM binding z-score is 0.809.

Q: How did the PBM binding z-score turn out when ATCTCTAGCTAAGACTCAGTTCAGTGAAGAACGC was run?
A: Its PBM binding z-score is 0.552.

Q: GCTTGTAGAACAAGGTTAAGAAAGACTAAGCTAA was tested. Which PBM binding z-score did it give?
A: The PBM binding z-score was 0.106.

Q: TCTTGTAGATCAATTGAGGTTAAGAAAGTGCGCT was tested. Which PBM binding z-score did it give?
A: Its PBM binding z-score is 1.86.

Q: For CCGAGTAGGTTATGGGGCATTTAGGCAACGGTGA, which PBM binding z-score is on record?
A: Its PBM binding z-score is -0.0639.

Q: With GCTGCTTGGTCAGGTTGGTCAGCTAACGGGTACG as the sequence, how does the PBM binding z-score read?
A: The PBM binding z-score was -0.35.

Q: How did the PBM binding z-score turn out when CTACCAAGGGGAACAAGGTCGTTGATTACTATTC was run?
A: Its PBM binding z-score is 3.86.

Q: With ATATGTAAGTTACATCCGGGTCATTCAGGCTATG as the sequence, how does the PBM binding z-score read?
A: The PBM binding z-score was 3.56.

Q: With GCGACTGGGGCACAGCAGGTTACCATAAGGTTGG as the sequence, how does the PBM binding z-score read?
A: Its PBM binding z-score is -0.208.

Q: For TTACCAAGGTGAAGGTCGTCGATCCCTCTGTAGA, which PBM binding z-score is on record?
A: The PBM binding z-score was 1.09.

Q: For CGTCAACGTTCAAGGTAACGTAACAGAAAGCAGC, which PBM binding z-score is on record?
A: Its PBM binding z-score is -0.14.

Q: Which PBM binding z-score does the source give for ATCGAAAGGTCGACGAGGTGAGTAGACACCGTTT here?
A: Its PBM binding z-score is 5.23.

Q: Which PBM binding z-score does the source give for TCATATAGGTAATACAGGTTAAAGTCGGCATCTA here?
A: The PBM binding z-score was 1.88.

Q: CAAACTTGGTCAAAGGTCAAAGTCGAGCCAACCA was tested. Which PBM binding z-score did it give?
A: Its PBM binding z-score is 5.59.

Q: For TCTTGCAGATCAGCAGGTTAAGAAAGCTGGCCAA, which PBM binding z-score is on record?
A: The PBM binding z-score was -0.0921.

Q: GCGACTGGGGCAAAGCAGGTTACCATTAGGTTGG was tested. Which PBM binding z-score did it give?
A: The PBM binding z-score was -0.0809.

Q: How did the PBM binding z-score turn out when CAAACTAGGTCGAGGTCAAAGTCGGTTTGTGCCA was run?
A: Its PBM binding z-score is 5.52.

Q: How did the PBM binding z-score turn out when ATCTCTAGGTAAAAGGTCAGTGAATCCCGAGGAT was run?
A: Its PBM binding z-score is 2.51.

Q: With TAGCCTAGGTCATTCAGGGGCCAGTGTAGAAAGC as the sequence, how does the PBM binding z-score read?
A: Its PBM binding z-score is 3.33.

Q: How did the PBM binding z-score turn out when TAGCCTAGGCCATGCGGGCCAGTATAGTGTCGGC was run?
A: The PBM binding z-score was -1.04.

Q: Which PBM binding z-score does the source give for GCATACAGGTAATACAAGGTGAAAGTCCGATTGT here?
A: The PBM binding z-score was 0.492.

Q: CGAACTAGGGCAGAACAGGACAGTGAAGGATGAT was tested. Which PBM binding z-score did it give?
A: Its PBM binding z-score is -0.31.

Q: For CGAACTAGGTCAGAATAGGACAGTGAAGGATGAT, which PBM binding z-score is on record?
A: The PBM binding z-score was 0.491.

Q: For CTCGAAAGGTCGGTTGAGGTGAGTATCCGGATAA, which PBM binding z-score is on record?
A: The PBM binding z-score was 2.13.

Q: How did the PBM binding z-score turn out when TATATTAGTTGATTAGGGCAACCGAAACAGCGGA was run?
A: The PBM binding z-score was 0.452.

Q: With AGAACGAGGGCAATCAGTTGATAGCACGGGTGGC as the sequence, how does the PBM binding z-score read?
A: Its PBM binding z-score is 2.58.
